Measured values published in the supplement of paper PMC3545927.
This is one part of the list. The hit rate among all sequences tested is not known here.

Target: furin, P09958
Assay: furin cleavage Z-score vs untreated control; higher = more cleavage, active = 3.5 or more, inactive = 1 or less, 8 variable residues between constant flanks
How it was run: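 Abundance of DNA freed from bead-bound 8-mer peptide–cDNA fusions by purified furin was measured as sequencing read counts after PCR adapter tagging. Cutting ran 7.5, 15 or 30 min in 0.01 ml of 50 mM HEPES pH 7.5 with CaCl2 and NaCl at 1:10 enzyme:substrate. The cleavage Z-score expresses these log counts against furin-free reactions after lowess adjustment and median absolute deviation scaling.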

Chain of furin, P09958 (P09958 whole entry): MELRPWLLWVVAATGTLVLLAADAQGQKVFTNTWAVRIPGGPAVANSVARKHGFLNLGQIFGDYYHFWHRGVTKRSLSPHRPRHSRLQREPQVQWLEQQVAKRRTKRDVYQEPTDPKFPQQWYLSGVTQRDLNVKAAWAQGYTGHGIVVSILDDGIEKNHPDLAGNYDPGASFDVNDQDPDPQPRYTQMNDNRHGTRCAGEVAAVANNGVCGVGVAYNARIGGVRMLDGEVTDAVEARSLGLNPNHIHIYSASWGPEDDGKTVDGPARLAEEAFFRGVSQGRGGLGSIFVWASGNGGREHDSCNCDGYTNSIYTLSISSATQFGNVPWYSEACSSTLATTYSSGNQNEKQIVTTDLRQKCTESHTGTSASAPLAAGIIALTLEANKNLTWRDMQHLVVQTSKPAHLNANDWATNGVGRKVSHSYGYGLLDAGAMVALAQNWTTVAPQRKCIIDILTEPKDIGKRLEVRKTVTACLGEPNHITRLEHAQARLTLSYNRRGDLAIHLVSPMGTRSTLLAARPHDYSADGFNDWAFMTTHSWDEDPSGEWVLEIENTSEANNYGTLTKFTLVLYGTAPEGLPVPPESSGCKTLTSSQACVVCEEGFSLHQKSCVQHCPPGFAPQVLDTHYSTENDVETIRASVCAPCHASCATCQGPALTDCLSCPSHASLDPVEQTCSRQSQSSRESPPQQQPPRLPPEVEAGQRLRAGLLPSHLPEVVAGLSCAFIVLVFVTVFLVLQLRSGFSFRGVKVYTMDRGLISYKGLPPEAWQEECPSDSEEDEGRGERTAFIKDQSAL

Sequence	furin cleavage Z-score (7.5 min)	furin cleavage Z-score (15 min)	furin cleavage Z-score (30 min)
CAAKSVCGPVAGNASASA [HC410]	-0.0296 (inactive)	1.97	-1.19 (inactive)
CAVYNHLTPLAGNASASA [HC635]	-0.863 (inactive)	0.0646 (inactive)	-0.69 (inactive)
CAEEPCHRPSAGNASASA [HC2332]	0.704 (inactive)	0.583 (inactive)	-1.24 (inactive)
CARVARSRELAGNASASA [FS-1842]	4.74 (active)	5.44 (active)	7.45 (active)
CARVWRDSFLAGNASASA [FS-2407]	-0.29 (inactive)	1.62	0.504 (inactive)
CAFLKRSGRDAGNASASA [FS-1324]	4.93 (active)	3.96 (active)	4.12 (active)
CARVARSGRDAGNASASA [FS-3115]	2.88	2.99	4.3 (active)
CAKLKRSHELAGNASASA [FS-2868]	0.465 (inactive)	2.2	1.3
CARVARLLSAAGNASASA [FS-3114]	-1.2 (inactive)	0.294 (inactive)	-1.59 (inactive)
CATPAETTVRAGNASASA [HC926]	-0.713 (inactive)	1.4	-0.157 (inactive)
CAGALVAFKIAGNASASA [HC1091]	-1.03 (inactive)	-0.999 (inactive)	-1.45 (inactive)
CAMGSSYGFQAGNASASA [HC1464]	0.332 (inactive)	-0.28 (inactive)	-0.392 (inactive)
CAEHFRKKRSAGNASASA [FS-1450]	13.1 (active)	12 (active)	10.4 (active)
CASYFRKKRSAGNASASA [FS-1288]	10.9 (active)	10.4 (active)	8.85 (active)
CAEHVRKLRSAGNASASA [FS-990]	9.51 (active)	9.45 (active)	7.69 (active)
CAVVCCSMSDAGNASASA [HC2091]	-0.81 (inactive)	0.345 (inactive)	-0.759 (inactive)
CALCECYDAGAGNASASA [HC919]	-0.871 (inactive)	0.625 (inactive)	-1.3 (inactive)
CAGHVKNGTMAGNASASA [HC1179]	0.572 (inactive)	0.821 (inactive)	0.846 (inactive)
CARFSKSADEAGNASASA [FS-2927]	-0.221 (inactive)	-0.408 (inactive)	-0.912 (inactive)
CARIRRGTDEAGNASASA [FS-1956]	12.4 (active)	12.2 (active)	8.37 (active)
CARIKKDKKEAGNASASA [FS-2951]	-1.75 (inactive)	-0.739 (inactive)	-0.88 (inactive)
CARGARGVRVAGNASASA [FS-2929]	-0.658 (inactive)	-0.415 (inactive)	-0.385 (inactive)
CAVALSTTGEAGNASASA [HC843]	-1.85 (inactive)	-1.96 (inactive)	-0.758 (inactive)
CARIRRDANEAGNASASA [FS-3189]	13.3 (active)	13.5 (active)	9.85 (active)
CARIRRDVRVAGNASASA [FS-1899]	8.22 (active)	10.4 (active)	7.12 (active)

Sequence	furin cleavage Z-score (7.5 min)	furin cleavage Z-score (15 min)	furin cleavage Z-score (30 min)
CAEVPCHRPGAGNASASA [HC2416]	-0.244 (inactive)	-0.922 (inactive)	0.598 (inactive)
CATKVCGAPPAGNASASA [HC441]	0.138 (inactive)	0.123 (inactive)	-0.197 (inactive)
CARPRRSAPKAGNASASA [FS-3200]	8.12 (active)	8.75 (active)	6.05 (active)
CARPRRFFPGAGNASASA [FS-1964]	-0.922 (inactive)	-0.718 (inactive)	-0.224 (inactive)
CARPRRSAHRAGNASASA [FS-1863]	8.93 (active)	9.74 (active)	8.89 (active)
CARPRRGSHPAGNASASA [FS-2359]	0.189 (inactive)	1.65	2.41
CARPRRSAGKAGNASASA [FS-2059]	6.62 (active)	6.92 (active)	6.48 (active)
CARPRRRLGPAGNASASA [FS-2503]	0.585 (inactive)	1.48	1.2
CARPRRGSLRAGNASASA [FS-2502]	-1.01 (inactive)	-0.431 (inactive)	1.07
CAYVVTSTWVAGNASASA [HC2149]	0.323 (inactive)	-0.464 (inactive)	-0.44 (inactive)
CANGVCWTVYAGNASASA [HC698]	-1.07 (inactive)	2.25	-1.18 (inactive)
CANIIMFAPTAGNASASA [HC1576]	-0.25 (inactive)	-0.574 (inactive)	-0.569 (inactive)
CAARGGRAAIAGNASASA [HC1627]	0.309 (inactive)	-1.06 (inactive)	0.234 (inactive)
CARVCRSDNTAGNASASA [FS-2194]	2.3	1.13	4.01 (active)
CARVGRSSKQAGNASASA [FS-2838]	0.0354 (inactive)	0.533 (inactive)	2.07
CALVGLMALTAGNASASA [HC572]	-0.292 (inactive)	-0.497 (inactive)	-0.985 (inactive)
CARVGRSLPTAGNASASA [FS-2098]	8.92 (active)	10.2 (active)	8.81 (active)
CARVGRSVTDAGNASASA [FS-3117]	9.08 (active)	9.86 (active)	8.63 (active)
CARVGRGVSIAGNASASA [FS-2195]	-0.488 (inactive)	-0.0472 (inactive)	2.09
CARKGRSEDIAGNASASA [FS-2341]	0.928 (inactive)	1.18	-0.197 (inactive)
CARVPRDPSTAGNASASA [FS-2620]	0.232 (inactive)	0.063 (inactive)	1.18
CAMALYDVVTAGNASASA [HC1457]	-0.109 (inactive)	-0.594 (inactive)	1.06
CARVGRQVVTAGNASASA [FS-2470]	1.41	4.05 (active)	2.16
CARKGRVVIDAGNASASA [FS-2263]	-1.41 (inactive)	-0.368 (inactive)	0.767 (inactive)
CARVCCSMSYAGNASASA [HC1993]	-1.56 (inactive)	0.796 (inactive)	0.275 (inactive)
